# Experimental data taken from the supplement of paper PMC9262897, “Low-cost anti-mycobacterial drug discovery using engineered E. coli” (Nature Communications, 2022).
# Counter-ions that a name gives are not always drawn. ± gives the standard deviation of the averaged measurements.
# Test system: E. coli TESEC Mtb Alr
# Experiment: growth (OD600 after 10 h); higher = more growth (less inhibition)
# Details: arabinose 100000 nM; compound 0.1 mM; raw OD600 reference: median of DMSO wells 0.201, cell-free background 0.041
# Method: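 TESEC Mtb Alr E. coli, or the Alr+ wild-type control, in 384-well plates with Prestwick library compounds at 0.1 mM and 1% DMSO, across arabinose induction levels of 1E3 to 1E7 nM. Growth is read as OD600 after 10 h at 37 °C in triplicate biological replicates.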
row,SMILES,growth
1,CC(C)c1ccc2oc3nc(N)c(C(=O)O)cc3c(=O)c2c1 [Amlexanox],0.157 ± 0.0046
2,CCC1=C(C)CN(C(=O)NCCc2ccc(S(=O)(=O)NC(=O)N[C@H]3CC[C@H](C)CC3)cc2)C1=O [Glimepiride],0.161 ± 0.0087
3,CCOc1ccc2ccccc2c1C(=O)N[C@@H]1C(=O)N2[C@@H]1SC(C)(C)[C@@H]2C(=O)O [Nafcillin sodium salt monohydrate],0.203 ± 0.0041
4,S=c1[nH]cnc2nc[nH]c12 [Mercaptopurine],0.0694 ± 0.0044
5,O=C(O)c1cccnc1 [Niacin],0.243 ± 0.0028
6,CC(=O)OCC(=O)[C@@]1(O)CC[C@H]2[C@@H]3CCC4=CC(=O)C=C[C@]4(C)[C@@]3(F)[C@@H](O)C[C@@]21C [Isoflupredone acetate],0.213 ± 0.015
7,CCc1oc2ccccc2c1C(=O)c1cc(Br)c(O)c(Br)c1 [Benzbromarone],0.0421 ± 0.0019
8,NS(=O)(=O)c1cc(Cl)c(Cl)c(S(N)(=O)=O)c1 [Dichlorphenamide],0.211 ± 0.027
9,O=C(O)[C@H]1/C(=C/CO)O[C@@H]2CC(=O)N21 [Clavulanate potassium salt],0.0582 ± 0.0016
10,COc1ccccc1OCCNCC(O)COc1cccc2[nH]c3ccccc3c12 (stereo not drawn) [Carvedilol],0.0419 ± 0.00047
11,CC(=O)N[C@@H](CS)C(=O)O [Acetylcysteine],0.203 ± 0.019
12,CO[C@@]1(NC(=O)C2SC(=C(C(N)=O)C(=O)O)S2)C(=O)N2C(C(=O)O)=C(CSc3nnnn3C)CS[C@@H]21 (stereo partly drawn) [Cefotetan],0.03763 ± 0.00032
13,CC(=O)O[C@H]1C(=O)[C@@]2(C)[C@H]([C@H](OC(=O)c3ccccc3)[C@]3(O)C[C@H](OC(=O)[C@H](O)[C@@H](NC(=O)c4ccccc4)c4ccccc4)C(C)=C1C3(C)C)[C@]1(OC(C)=O)CO[C@@H]1C[C@@H]2O [Paclitaxel],0.222 ± 0.019
14,Nc1nc(=O)[nH]cc1F [Flucytosine],0.187 ± 0.011
15,CN(C)CCC[C@@]1(c2ccc(F)cc2)OCc2cc(C#N)ccc21 [Escitalopram oxalate],0.199 ± 0.0081
16,CCOC(=O)OC(C)OC(=O)[C@@H]1N2C(=O)[C@@H](NC(=O)[C@H](N)c3ccccc3)[C@H]2SC1(C)C (stereo partly drawn) [Bacampicillin hydrochloride],0.356 ± 0.0077
17,CN1CCCN=C1/C=C/c1cccs1 [Pyrantel tartrate],0.191 ± 0.015
18,CN1CCOC(c2ccccc2)c2ccccc2C1 (stereo not drawn) [Nefopam hydrochloride],0.185 ± 0.012
19,c1ccc2c(CC3=NCCN3)cccc2c1 [Naphazoline hydrochloride],0.191 ± 0.019
20,COc1cc(C)nc(-n2nc(C)cc2OC)n1 [Epirizole],0.178 ± 0.019

row,SMILES,growth
1,CCc1cccc2c3c([nH]c12)C(CC)(CC(=O)O)OCC3 (stereo not drawn) [Etodolac],0.162 ± 0.0052
2,C[C@]12CC[C@@H]3c4ccc(O)cc4CC[C@H]3[C@@H]1C[C@@H](O)[C@@H]2O [Estriol],0.148 ± 0.0042
3,N#Cc1ccc(C(c2ccc(C#N)cc2)n2cncn2)cc1 [Letrozole],0.243 ± 0.028
4,Cc1cc(C2CCCCC2)n(O)c(=O)c1 [Ciclopirox ethanolamine],0.0447 ± 0.00064
5,CC(=O)/N=c1/sc(S(N)(=O)=O)nn1C [Methazolamide],0.198 ± 0.019
6,CC(C)NC[C@H](O)COc1ccc(CC(N)=O)cc1 [(S)-(-)-Atenolol],0.214 ± 0.04
7,COc1cc(OC)c(C(=O)CCCN2CCCC2)c(OC)c1 [Buflomedil hydrochloride],0.201 ± 0.04
8,CCN1CCC[C@H]1CNC(=O)c1c(OC)ccc(Br)c1OC [Remoxipride Hydrochloride],0.192 ± 0.0085
9,CN(C)c1nc(N(C)C)nc(N(C)C)n1 [Altretamine],0.209 ± 0.0047
10,Nc1ccn([C@@H]2O[C@H](CO)[C@@H](O)[C@@H]2O)c(=O)n1 [Cytarabine],0.214 ± 0.025
11,CC(N)C12CC3CC(CC(C3)C1)C2 (stereo not drawn) [Rimantadine Hydrochloride],0.207 ± 0.025
12,Cn1c(=O)c2nc[nH]c2n(C)c1=O [Theophylline monohydrate],0.21 ± 0.027
13,O=C(O)c1ccccc1OP(=O)(O)O [Fosfosal],0.192 ± 0.026
14,COC(=O)Nc1nc2cc(C(=O)c3ccccc3)ccc2[nH]1 [Mebendazole],0.189 ± 0.011
15,O=c1[nH]cc(F)c(=O)[nH]1 [5-fluorouracil],0.0825 ± 0.0014
16,CCc1nn(CCCN2CCN(c3cccc(Cl)c3)CC2)c(=O)n1CCOc1ccccc1 [Nefazodone HCl],0.0431 ± 0.00062
17,COc1cc(NC(C)CCCN)c2ncccc2c1 (stereo not drawn) [Primaquine diphosphate],0.0508 ± 0.0023
18,CNS(=O)(=O)Cc1ccc2[nH]cc(CCN(C)C)c2c1 [Sumatriptan succinate],0.2 ± 0.024
19,Cc1ccc(N(CC2=NCCN2)c2cccc(O)c2)cc1 [Phentolamine hydrochloride],0.2 ± 0.0085

# Same assay, conditions: arabinose 1000000 nM; compound 0.1 mM; raw OD600 reference: median of DMSO wells 0.193, cell-free background 0.041
row,SMILES,growth
1,CC(C)c1ccc2oc3nc(N)c(C(=O)O)cc3c(=O)c2c1 [Amlexanox],0.248 ± 0.024
2,CCC1=C(C)CN(C(=O)NCCc2ccc(S(=O)(=O)NC(=O)N[C@H]3CC[C@H](C)CC3)cc2)C1=O [Glimepiride],0.182 ± 0.004
3,CCOc1ccc2ccccc2c1C(=O)N[C@@H]1C(=O)N2[C@@H]1SC(C)(C)[C@@H]2C(=O)O [Nafcillin sodium salt monohydrate],0.188 ± 0.01
4,S=c1[nH]cnc2nc[nH]c12 [Mercaptopurine],0.0545 ± 0.0019
5,O=C(O)c1cccnc1 [Niacin],0.238 ± 0.0034
6,CC(=O)OCC(=O)[C@@]1(O)CC[C@H]2[C@@H]3CCC4=CC(=O)C=C[C@]4(C)[C@@]3(F)[C@@H](O)C[C@@]21C [Isoflupredone acetate],0.128 ± 0.0061
7,CCc1oc2ccccc2c1C(=O)c1cc(Br)c(O)c(Br)c1 [Benzbromarone],0.03953 ± 0.00015
8,NS(=O)(=O)c1cc(Cl)c(Cl)c(S(N)(=O)=O)c1 [Dichlorphenamide],0.186 ± 0.011
9,O=C(O)[C@H]1/C(=C/CO)O[C@@H]2CC(=O)N21 [Clavulanate potassium salt],0.195 ± 0.0057
10,COc1ccccc1OCCNCC(O)COc1cccc2[nH]c3ccccc3c12 (stereo not drawn) [Carvedilol],0.04137 ± 0.0004
11,CC(=O)N[C@@H](CS)C(=O)O [Acetylcysteine],0.21 ± 0.012
12,CO[C@@]1(NC(=O)C2SC(=C(C(N)=O)C(=O)O)S2)C(=O)N2C(C(=O)O)=C(CSc3nnnn3C)CS[C@@H]21 (stereo partly drawn) [Cefotetan],0.0413 ± 0.00026
13,CC(=O)O[C@H]1C(=O)[C@@]2(C)[C@H]([C@H](OC(=O)c3ccccc3)[C@]3(O)C[C@H](OC(=O)[C@H](O)[C@@H](NC(=O)c4ccccc4)c4ccccc4)C(C)=C1C3(C)C)[C@]1(OC(C)=O)CO[C@@H]1C[C@@H]2O [Paclitaxel],0.2 ± 0.015
14,Nc1nc(=O)[nH]cc1F [Flucytosine],0.175 ± 0.008
15,CN(C)CCC[C@@]1(c2ccc(F)cc2)OCc2cc(C#N)ccc21 [Escitalopram oxalate],0.157 ± 0.0041
16,CCOC(=O)OC(C)OC(=O)[C@@H]1N2C(=O)[C@@H](NC(=O)[C@H](N)c3ccccc3)[C@H]2SC1(C)C (stereo partly drawn) [Bacampicillin hydrochloride],0.17 ± 0.0089
17,CN1CCCN=C1/C=C/c1cccs1 [Pyrantel tartrate],0.187 ± 0.00096
18,CN1CCOC(c2ccccc2)c2ccccc2C1 (stereo not drawn) [Nefopam hydrochloride],0.157 ± 0.0087
19,c1ccc2c(CC3=NCCN3)cccc2c1 [Naphazoline hydrochloride],0.189 ± 0.0029
20,COc1cc(C)nc(-n2nc(C)cc2OC)n1 [Epirizole],0.18 ± 0.0057

row,SMILES,growth
1,CCc1cccc2c3c([nH]c12)C(CC)(CC(=O)O)OCC3 (stereo not drawn) [Etodolac],0.147 ± 0.004
2,C[C@]12CC[C@@H]3c4ccc(O)cc4CC[C@H]3[C@@H]1C[C@@H](O)[C@@H]2O [Estriol],0.135 ± 0.0069
3,N#Cc1ccc(C(c2ccc(C#N)cc2)n2cncn2)cc1 [Letrozole],0.16 ± 0.0045
4,Cc1cc(C2CCCCC2)n(O)c(=O)c1 [Ciclopirox ethanolamine],0.03987 ± 0.00012
5,CC(=O)/N=c1/sc(S(N)(=O)=O)nn1C [Methazolamide],0.193 ± 0.0042
6,CC(C)NC[C@H](O)COc1ccc(CC(N)=O)cc1 [(S)-(-)-Atenolol],0.184 ± 0.0026
7,COc1cc(OC)c(C(=O)CCCN2CCCC2)c(OC)c1 [Buflomedil hydrochloride],0.189 ± 0.0075
8,CCN1CCC[C@H]1CNC(=O)c1c(OC)ccc(Br)c1OC [Remoxipride Hydrochloride],0.184 ± 0.0027
9,CN(C)c1nc(N(C)C)nc(N(C)C)n1 [Altretamine],0.176 ± 0.008
10,Nc1ccn([C@@H]2O[C@H](CO)[C@@H](O)[C@@H]2O)c(=O)n1 [Cytarabine],0.1685 ± 0.00085
11,CC(N)C12CC3CC(CC(C3)C1)C2 (stereo not drawn) [Rimantadine Hydrochloride],0.18 ± 0.0024
12,Cn1c(=O)c2nc[nH]c2n(C)c1=O [Theophylline monohydrate],0.189 ± 0.0034
13,O=C(O)c1ccccc1OP(=O)(O)O [Fosfosal],0.198 ± 0.0055
14,COC(=O)Nc1nc2cc(C(=O)c3ccccc3)ccc2[nH]1 [Mebendazole],0.168 ± 0.0043
15,O=c1[nH]cc(F)c(=O)[nH]1 [5-fluorouracil],0.0827 ± 0.0053
16,CCc1nn(CCCN2CCN(c3cccc(Cl)c3)CC2)c(=O)n1CCOc1ccccc1 [Nefazodone HCl],0.0406 ± 0.00026
17,COc1cc(NC(C)CCCN)c2ncccc2c1 (stereo not drawn) [Primaquine diphosphate],0.043 ± 0.00026
18,CNS(=O)(=O)Cc1ccc2[nH]cc(CCN(C)C)c2c1 [Sumatriptan succinate],0.193 ± 0.0067
19,Cc1ccc(N(CC2=NCCN2)c2cccc(O)c2)cc1 [Phentolamine hydrochloride],0.173 ± 0.0079
